Assay outcomes deposited in PubChem BioAssay by National Center for Advancing Translational Sciences (NCATS).
Rango complex inh = inhibitors of Rango-importin beta complex formation. AID 540263. Potency, µM (doses to about 92.2 µM), inactives show at the top dose inhibition of complex formation. Q14974. Rango CFP/YFP FRET sensor + importin beta, 45 min. 340,000 tested, 0.031% active; calls by dose curve;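 also: potency is read from the fitted curve at half-maximal effect; 0% = DMSO wells and 100% = buffer wells lacking importin beta; nearly all actives have a fitted effect of over 15% in size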
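Inhibition scored from the CFP 486 nm/YFP 530 nm FRET ratio 45 min after adding 0.125 microM importin beta to 50 nM Rango biosensor preincubated 5 min with compound (room temperature, PBS with DTT, Tween-20, BSA). No-importin wells as positive control.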
PLK1 PBD block = blocks phosphopeptide binding to human PLK1 polo-box domain; AID 720504; P53350; 360,000 tested, 2.8% active; Plk1 PBD binding of FITC phosphopeptide, fluorescence polarization; Potency, µM, without a hit: max response, negative = inhibition, actives largely listed as inhibitors; also: potency is read from the fitted curve at half-maximal effect; series mostly up to about 57 µM; % is scaled to controls: 0 for no effect and ±100 for the full control effect; nearly all actives have a fitted effect of over 65% in size
VDR inhibitor = inhibitors of human vitamin D receptor | VDR-SRC2-3 peptide fluorescence polarization, 2 h | 400,000 tested, 0.93% active | AID 504847 | Potency, µM, inactives show max response, negative = inhibition, usual class: inhibitors; also: potency is read from the fitted curve at half-maximal effect; % is scaled to controls: 0 for no effect and ±100 for the full control effect
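FP read-out; VDR + SRC2-3 coactivator peptide; 23 nl compound by pintool; 2 h RT incubation; reagents held at 4 deg C, protected from light.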
PI5P4K alpha inh = blocks human PI5P4K alpha kinase activity | max response, % | AID 652105 | P48426 | PI5P4Kalpha enzyme, ADP-Glo luminescence, 60 min; active compounds read low | 330,000 tested, 1.2% active; active = max response of -50% or lower; inconclusive = between -30% and -50%; inactive = -30% or higher; also: value at the top dose of about 77 µM; % is scaled to controls: 0 for no effect and ±100 for the full control effect
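ADP-Glo luminescence end-point read after a 60 min room-temperature kinase reaction of PI5P4Kalpha plus substrate, initiated with ATP at 5 microM final. Buffer: 0.038 M HEPES pH 7.4, EGTA, 0.1% CHAPS, 5% DMSO.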
Rango dissoc inh = inhibitors of RanGTP-induced Rango-importin beta complex dissociation; Biochemical FRET Rango-importin beta, RanGTP-induced dissociation; Potency, µM (doses to about 46.1 µM), inactives show top-dose activity change, negative = inhibition; 340,000 tested, 0.071% active; calls by dose curve; also: potency is read from the fitted curve at half-maximal effect; % of control where 0% means no effect; nearly all actives have a fitted effect of over 45% in size
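Rango (0.1 uM)–importin beta (0.25 uM) complex; RanGTP-RCC1 trigger; 45 min RT; CFP/YFP FRET read.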
GCN5L2 inh = inhibitors of human GCN5L2 histone acetyltransferase | Q92830 | GCN5L2 HAT assay, ThioGlo1 CoA-SH fluorescence | Potency, µM (titrated, usually from 58.9 µM), inactives show at the highest dose activity change, negative = inhibition, hits mostly inhibitors | 390,000 tested, 0.21% active; also: potency is read from the fitted curve at half-maximal effect; % is scaled to controls: 0 for no effect and ±100 for the full control effect
Target sequence (Q92830 whole entry, looked up): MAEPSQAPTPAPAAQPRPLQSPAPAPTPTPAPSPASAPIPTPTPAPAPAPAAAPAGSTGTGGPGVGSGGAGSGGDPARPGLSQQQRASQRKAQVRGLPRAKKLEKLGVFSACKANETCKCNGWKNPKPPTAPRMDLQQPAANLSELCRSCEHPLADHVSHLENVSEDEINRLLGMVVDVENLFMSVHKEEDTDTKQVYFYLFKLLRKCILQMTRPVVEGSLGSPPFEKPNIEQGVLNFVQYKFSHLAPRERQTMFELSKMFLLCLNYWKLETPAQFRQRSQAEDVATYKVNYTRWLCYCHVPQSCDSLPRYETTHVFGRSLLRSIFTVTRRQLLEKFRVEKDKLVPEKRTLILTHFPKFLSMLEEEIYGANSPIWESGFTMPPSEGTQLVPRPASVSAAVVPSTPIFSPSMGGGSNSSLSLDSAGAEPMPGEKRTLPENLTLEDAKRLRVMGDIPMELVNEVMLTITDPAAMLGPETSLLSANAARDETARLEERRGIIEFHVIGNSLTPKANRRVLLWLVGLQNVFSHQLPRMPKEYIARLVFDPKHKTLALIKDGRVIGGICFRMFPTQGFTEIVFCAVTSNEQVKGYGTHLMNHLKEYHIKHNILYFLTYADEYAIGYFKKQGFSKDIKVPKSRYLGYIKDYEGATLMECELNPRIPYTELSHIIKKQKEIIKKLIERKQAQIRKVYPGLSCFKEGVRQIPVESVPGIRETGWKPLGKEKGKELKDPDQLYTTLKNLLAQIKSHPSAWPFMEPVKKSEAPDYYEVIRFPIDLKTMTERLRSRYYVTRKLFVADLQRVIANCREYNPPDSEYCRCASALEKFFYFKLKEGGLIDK
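Free CoA generated was detected with ThioGlo1 (50uM) fluorescence at Ex340nm/Em540nm, read immediately and after 20 min at room temperature. Enzyme, 20 nM in HEPES pH 7.5 buffer, saw compounds 15 min before adding 75uM H3(1-25) peptide and 70uM acetyl-CoA.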
USP1-UAF1 confirm = USP1-UAF1 deubiquitinase inhibition validated. shares compounds with VDR inhibitor. Ub-Rhodamine cleavage, fluorescence kinetic read. Potency, µM (top dose mostly 114 µM), inactives show at the highest dose activity change, negative = inhibition, most hits filed as inhibitors. 50 tested, 50% active. AID 540327
VDR inh confirm = inhibits human vitamin D receptor, primary hit validation. 840 tested, 89% active. VDR-coactivator inhibition assay, qHTS confirmation. shares compounds with VDR inhibitor. Potency, µM, usual class: inhibitors. AID 602199; also: potency is read from the fitted curve at half-maximal effect
VDR FP fluor = VDR (human) coactivator binding inhibition, fluorescein polarization; shares compounds with VDR inhibitor; VDR-coactivator binding, fluorescein fluorescence polarization; Potency, µM (series often up to 57.1 µM), without a hit: at the highest dose activity change, negative = inhibition, hits mostly inhibitors; 840 tested, 48% active; AID 602200; also: potency is read from the fitted curve at half-maximal effect
VDR bla = inhibits human VDR in beta-lactamase reporter cells; VDR beta-lactamase reporter cells, FRET ratio; cells co-treated with VDR agonist LG190178; 840 tested, 23% active; Potency, µM (doses to about 46.1 µM), for the others: top-dose activity change, negative = inhibition, actives largely listed as inhibitors; shares compounds with VDR inhibitor; also: potency is read from the fitted curve at half-maximal effect; % is scaled to controls: 0 for no effect and ±100 for the full control effect
VDR cytotox = cytotoxic in counter-screen for VDR inhibitors | shares compounds with VDR inhibitor | cytotoxicity counter-screen, cell viability, qHTS | Potency, µM (doses to about 48.3 µM), without a hit: top-dose activity change, negative = cytotoxicity, usual class: cytotoxic | 840 tested, 18% active | AID 602204;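 also: potency is read from the fitted curve at half-maximal effect; plate controls were DMSO for no effect and high-concentration cycloheximide for full effect; nearly all actives have a fitted effect of over 75% in size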
ADP-Glo counter = interferes with ADP-Glo detection without enzyme present. shares compounds with PI5P4K alpha inh. ADP-Glo detection counter-screen, luciferase luminescence, no enzyme. Potency, µM (top dose mostly 76.9 µM), for inactives: at the highest dose activity change, negative = inhibition, actives largely listed as inhibitors. 1,100 tested, under 10 active
Active calls of the source: *; ? = inconclusive; · = no result given. Only some compounds are listed: those with a hit (about 3.6% of all), similar ones and a draw of the others. Unless noted, calls follow the shape of the dose curve; as a rule, active = well fitted curve in the direction sought with a large enough effect; inconclusive = small, poorly fitted or top-dose-only effect, or another doubt; inactive = no such curve, though single readings can be large; an effect the other way counts as inactive or inconclusive.

SMILES	Rango complex inh	PLK1 PBD block	VDR inhibitor	PI5P4K alpha inh	Rango dissoc inh	GCN5L2 inh	VDR inh confirm	VDR FP fluor	VDR bla	VDR cytotox	others
Cn1nnnc1SCCCNCc1ccccc1OCc1ccc(Cl)cc1	·	·	0.6%	·	·	-4.5%	·	·	·	·
CCCc1c(OCCCOc2ccc(OCC(=O)O)cc2)ccc(C(C)=O)c1O	2.8%	?	50.1µM*	29.6	1.1%	?	·	·	·	·	USP1-UAF1 confirm=?
O=S(=O)(/N=C(/Sc1ccccc1)c1ccccc1)c1ccc(Cl)cc1	·	·	50.1µM*	·	·	·	7.08*	15.8µM*	-1.7%	?
O=C1c2cccnc2C(=O)N1CO	5.6%	1.5%	5.9%	-4.1	14.0%	-6.6%	·	·	·	·
CC(=O)N1CCN(S(=O)(=O)c2cccc(C(=O)Nc3ccc(F)c(F)c3)c2)CC1	-0.2%	-7.6%	2.7%	-19.0	8.0%	-5.0%	·	·	·	·	ADP-Glo counter=-0.5%
O=C(CSc1nc2c(c(=O)[nH]1)CCCC2)Nc1ccccc1C(F)(F)F	·	·	-5.3%	·	·	-0.6%	·	·	·	·
Cc1ccccc1Nc1cc(C(=O)NC2CCCC2)c2ccccc2n1	·	·	-17.4%	·	·	-3.3%	·	·	·	·
Oc1c(C(c2ccccc2)N2CCOCC2)ccc2ccccc12 (stereo not drawn)	1.2%	1.19µM*	20µM*	-71.3*	-13.9%	·	4.74*	3.16µM*	3.0%	?	ADP-Glo counter=-5.8%
O=C(O)CCNc1ccc(NCCC(=O)O)c2c1C(=O)c1ccccc1C2=O	?	?	7.08µM*	-67.9*	-0.7%	-14.8%	7.52*	27.6%	1.4%	?
O=C1C(=O)c2ccc(-c3ccccc3)cc2-c2ccccc21	6.2%	-19.0%	3.55µM*	·	10.1%	-6.3%	0.67*	?	3.26µM*	2.51µM*
O=C(NCCc1ccccc1)C(c1cccs1)N(C(=O)c1csnn1)C1CC1 (stereo not drawn)	-0.2%	-8.8%	-8.9%	-0.2	3.0%	-5.5%	·	·	·	·	ADP-Glo counter=1.2%
CCCn1c(SCC(=O)N2c3ccccc3Sc3ccccc32)nc2c1c(=O)n(C)c(=O)n2C	-2.5%	-12.4%	-8.1%	-3.2	-1.4%	1.0%	·	·	·	·	ADP-Glo counter=-8.5%
Cc1oc2c(c1C(=O)c1ccccc1)C(=O)C(=O)c1ccccc1-2	3.7%	?	?	-10.3	0.9%	-1.8%	2.51*	3.16µM*	20.6µM*	3.36µM*
O=C(COc1ccccc1[N+](=O)[O-])N1CCC(c2nc3ccccc3o2)CC1	·	·	4.4%	·	·	-17.7%	·	·	·	·
CCOC(=O)N1C(=O)[C@](CC)(c2ccccc2)N1C(=O)OCC	-0.4%	16.8µM*	79.4µM*	-3.1	-1.4%	-7.6%	?	?	21.1%	-5.1%
O=C1C(Cl)=C(N2CCOCC2)C(=O)N1c1cccc(C(F)(F)F)c1	-0.3%	?	35.5µM*	3.6	0.4%	-7.4%	29.9*	28.2µM*	7.3%	-4.0%
CCOc1ccc(OCC)c(NS(=O)(=O)c2ccc3c(c2)CCCN3C(C)=O)c1	·	·	-1.2%	·	·	-0.7%	·	·	·	·
O=[N+]([O-])c1ccc(S(=O)(=O)c2cccc(C(F)(F)F)c2)nc1	?	2.67µM*	28.2µM*	-1.2	-24.7%	·	6.7*	?	16.4µM*	?
COc1ccc(-c2cc(N)n(S(=O)(=O)c3c(F)c(F)c(F)c(F)c3F)n2)cc1OC	0.2%	1.19µM*	?	·	22.0%	-14.5%	5.01*	7.08µM*	5.8µM*	21.2µM*
CCOc1ccc(NC(=O)CC2SC(=O)N(c3ccccc3)C2=O)cc1 (stereo not drawn)	-2.3%	9.47µM*	28.2µM*	-2.9	-15.7%	?	?	?	28.6%	14.3%
c1ccc(-c2nn3c(Cn4cnc5ccccc54)nnc3s2)cc1	0.0%	7.52µM*	?	·	-5.6%	?	20*	7.08µM*	-20.7%	-19.3%
CCOC(=O)c1ccc(NC(=O)CCn2c(=O)c3cccn3c3ccccc32)cc1	·	·	2.5%	·	·	8.9%	·	·	·	·
Cc1ccccc1OCC(=O)NNC(=O)Cc1ccc(S(=O)(=O)N2CCOCC2)s1	-0.5%	1.1%	2.7%	-1.9	-13.2%	-1.9%	·	·	·	·
O=C1C(Nc2ccc(O)cc2)=C/C(=N/S(=O)(=O)c2cccs2)c2ccccc21	-2.6%	-2.2%	-19.8%	-15.8	-5.6%	-12.0%	·	·	·	·
Cc1cc2nc(NC(=O)C3(C)CCN3C(=O)C(C)C)[nH]c2cc1C (stereo not drawn)	·	-10.0%	·	?	·	·	·	·	·	·	ADP-Glo counter=-13.0%
COc1cccc([C@@H]2Oc3ccc(OC)cc3C[C@H]2OC(=O)NS(=O)(=O)c2ccc(F)cc2)c1	·	·	-11.1%	·	·	·	·	·	·	·
CCOc1ccccc1C1N=C(c2ccc(OC)cc2)CC(c2ccccc2O)N1 (stereo not drawn)	-2.5%	-18.4%	?	0.3	3.0%	-6.7%	?	?	?	2.5%
Cc1ccc(C(=O)/C=C\C(=O)c2ccc(C)cc2)cc1	-6.8%	6.7µM*	79.4µM*	-16.2	-1.6%	1.0%	29.9*	?	?	22.4%
COc1ccc(C(=O)Nc2cc3c(oc2=O)CCCC3=O)cc1	0.0%	-23.1%	-8.4%	-26.8	-10.5%	-6.9%	·	·	·	·
CCOc1ccc(NC(=O)N2CCN(S(=O)(=O)c3ccc4c(ccn4C)c3)CC2)cc1	·	·	-14.3%	·	·	1.3%	·	·	·	·
